{"source": "the antibiotic and cytotoxicity screens of Wong et al. (2023)", "note": "Among all 39,000 compounds or so, about 3,300 (8.5%) were called active. The entries come from a sample that favours actives as a whole.", "data": [{"system": "HepG2", "assay": "cytotoxicity call (relative viability < 0.9)", "settings": "10 µM", "values": [{"smiles": "C[C@@H]1CN([C@@H](C)CO)S(=O)(=O)c2ccc(C#Cc3cccnc3)cc2O[C@@H]1CN(C)C(=O)Nc1ccc2c(c1)OCO2", "cytotoxicity call": "inactive"}, {"smiles": "C[C@H](CO)N1C[C@H](C)[C@H](CN(C)Cc2ccc(Oc3ccccc3)cc2)Oc2ncc(-c3cccnc3)cc2C1=O", "cytotoxicity call": "inactive"}, {"smiles": "CC(=O)O[C@H]1[C@H](O)[C@H](O)[C@H](O[C@@H]2[C@@H](Oc3cc(O)c4c(=O)cc(-c5ccc(O)c(O)c5)oc4c3)O[C@@H](C(=O)O)[C@H](O)[C@@H]2O)O[C@@H]1C", "cytotoxicity call": "inactive"}, {"smiles": "Nc1cc(N)nc(SCCC(=O)O)n1", "cytotoxicity call": "inactive"}, {"smiles": "N[C@@H]1CC(=O)N(c2ccc(F)cc2)C1", "cytotoxicity call": "inactive"}, {"smiles": "O=C(C[C@H]1C=C[C@H](NC(=O)C2CC2)[C@H](CO)O1)NCCCN1CCOCC1", "cytotoxicity call": "inactive"}, {"smiles": "Cc1ccc(S(=O)(=O)N(C)C[C@H]2OCCCC[C@H](C)Oc3ccc(NC(=O)Nc4cccc5ccccc45)cc3C(=O)N([C@@H](C)CO)C[C@H]2C)cc1", "cytotoxicity call": "inactive"}, {"smiles": "COc1ccc(CN(C)C[C@@H]2OCCCC[C@H](C)Oc3ccc(NC(=O)NC4CCCCC4)cc3C(=O)N([C@@H](C)CO)C[C@@H]2C)cc1", "cytotoxicity call": "active"}, {"smiles": "C[C@@H]1CCCCO[C@@H](CN(C)S(=O)(=O)c2ccc(Cl)cc2)[C@@H](C)CN([C@H](C)CO)C(=O)c2cc(NC(=O)c3ccncc3)ccc2O1", "cytotoxicity call": "inactive"}, {"smiles": "COc1ccc(/C=C/CN2CCC(C(=O)N[C@@H](c3ccc(F)cc3)c3ccc4ccccc4n3)CC2)cc1", "cytotoxicity call": "active"}, {"smiles": "Cc1cc(C(=O)Nc2cccc3c2O[C@H](CN(C)S(=O)(=O)c2ccc(F)cc2)[C@@H](C)CN([C@@H](C)CO)C3=O)n(C)n1", "cytotoxicity call": "inactive"}, {"smiles": "Cc1cccc(S(=O)(=O)N2C[C@@H](O)COC[C@H]3O[C@H](CC(=O)NCc4ccncn4)CC[C@@H]32)c1", "cytotoxicity call": "inactive"}, {"smiles": "O=C(CN1CCOCC1)NCC[C@@H]1CC[C@@H](NC(=O)c2ccccc2F)[C@@H](CO)O1", "cytotoxicity call": "inactive"}, {"smiles": "C[C@H]1CN([C@@H](C)CO)S(=O)(=O)c2ccc(C#Cc3cccnc3)cc2O[C@@H]1CN(C)C(=O)Nc1ccc2c(c1)OCO2", "cytotoxicity call": "inactive"}, {"smiles": "C[C@@H]1CN([C@@H](C)CO)C(=O)c2c(c3ccccc3n2C)-c2ccccc2CO[C@H]1CN(C)S(=O)(=O)c1ccc(Cl)cc1", "cytotoxicity call": "active"}, {"smiles": "Cc1noc(C)c1S(=O)(=O)Nc1ccc2c(c1)C(=O)N([C@@H](C)CO)C[C@H](C)[C@H](CN(C)C(=O)Nc1cccc3ccccc13)OCCCC[C@H](C)O2", "cytotoxicity call": "inactive"}, {"smiles": "Cc1ccc(S(=O)(=O)N(C)C[C@@H]2Oc3ccc(NC(=O)CCN4CCOCC4)cc3CC(=O)N([C@@H](C)CO)C[C@H]2C)cc1", "cytotoxicity call": "inactive"}, {"smiles": "C[C@@H]1CN([C@H](C)CO)S(=O)(=O)c2ccc(C#Cc3cccnc3)cc2O[C@H]1CN(C)C(=O)CN(C)C", "cytotoxicity call": "inactive"}, {"smiles": "CC(C)NC(=O)Nc1ccc2c(c1)CC(=O)N([C@@H](C)CO)C[C@@H](C)[C@H](CN(C)S(=O)(=O)c1ccc(Cl)cc1)O2", "cytotoxicity call": "inactive"}, {"smiles": "NCc1nc(-c2ccccc2)no1", "cytotoxicity call": "inactive"}, {"smiles": "C[C@H](CO)N1C[C@H](C)[C@@H](CN(C)C(=O)Nc2cccc3ccccc23)OCCCC[C@H](C)Oc2ccc(NC(=O)C3CCCCC3)cc2C1=O", "cytotoxicity call": "inactive"}, {"smiles": "CC(C)=CCCC(C)=CCOc1ccc2ccc(=O)oc2c1", "cytotoxicity call": "inactive"}, {"smiles": "CNC(=O)CN(C#N)c1nc(C)cc(C)n1", "cytotoxicity call": "inactive"}, {"smiles": "CN1C(=O)c2cc(NC(=O)Nc3ccccc3F)ccc2OC[C@H]2O[C@H](CC(=O)NCc3ccc(-c4ccccc4)cc3)CC[C@H]21", "cytotoxicity call": "inactive"}, {"smiles": "Cc1noc(C)c1NC(=O)N(C)C[C@@H]1Oc2c(NS(=O)(=O)c3ccccc3)cccc2C(=O)N([C@@H](C)CO)C[C@@H]1C", "cytotoxicity call": "inactive"}, {"smiles": "C[C@@H]1CCCCO[C@@H](CN(C)C(=O)Nc2ccc(C(F)(F)F)cc2)[C@H](C)CN([C@H](C)CO)C(=O)c2cc(N(C)C)ccc2O1", "cytotoxicity call": "active"}, {"smiles": "C=CN1CCCC1=O", "cytotoxicity call": "inactive"}, {"smiles": "C[C@@H]1CN([C@@H](C)CO)S(=O)(=O)c2ccc(-c3ccncc3)cc2O[C@H]1CN(C)Cc1ccc(Oc2ccccc2)cc1", "cytotoxicity call": "active"}, {"smiles": "O=C(CN1CCOCC1)N[C@@H]1CC[C@H](CCn2cc(C3CCCC3)nn2)O[C@@H]1CO", "cytotoxicity call": "inactive"}, {"smiles": "C[C@@H]1CN([C@@H](C)CO)C(=O)Cc2cc(NC(=O)Nc3ccc(F)cc3)ccc2O[C@H]1CN(C)Cc1ccc(C(=O)Nc2ccccc2N)cc1", "cytotoxicity call": "inactive"}, {"smiles": "CC1CC2C3CCC4=CC(=O)C=CC4(C)C3(Cl)C(O)CC2(C)C1(OC(=O)c1ccco1)C(=O)CCl", "note": "(configuration not stated)", "cytotoxicity call": "active"}, {"smiles": "CCOc1ccnc2c1c(=O)n(CC(N)=O)c(=O)n2C", "cytotoxicity call": "inactive"}, {"smiles": "Cc1ccc(S(=O)(=O)N(C)C[C@H]2Oc3ncc(C#CCC(C)C)cc3C(=O)N([C@H](C)CO)C[C@@H]2C)cc1", "cytotoxicity call": "inactive"}, {"smiles": "C[C@@H]1CCCCO[C@H](CN(C)C(=O)NC2CCCCC2)[C@H](C)CN([C@H](C)CO)C(=O)c2cc(NC(=O)Nc3ccc(C(F)(F)F)cc3)ccc2O1", "cytotoxicity call": "inactive"}, {"smiles": "CCNC(=O)[C@@H]1CCCN1C(=O)[C@H](CCCNC(=N)N)NC(=O)[C@H](CC(C)C)NC(=O)[C@@H](COC(C)(C)C)NC(=O)[C@H](Cc1ccc(O)cc1)NC(=O)[C@H](CO)NC(=O)[C@H](Cc1c[nH]c2ccccc12)NC(=O)[C@H](Cc1cnc[nH]1)NC(=O)[C@H]1CCC(=O)N1", "cytotoxicity call": "inactive"}, {"smiles": "C[C@@H]1CN([C@@H](C)CO)C(=O)c2cc(NC(=O)Cn3cnnn3)ccc2O[C@@H]1CN(C)C(=O)Nc1ccccc1", "cytotoxicity call": "inactive"}, {"smiles": "COc1ccc(CN(C)C[C@@H]2Oc3ccc(NC(=O)Nc4ccc(C(F)(F)F)cc4)cc3C(=O)N([C@@H](C)CO)C[C@H]2C)cc1", "cytotoxicity call": "active"}]}]}
